Measured values as given in PubChem BioAssay.
Inconclusive results are not listed. Calls of active or inactive are those of the source.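 How the source made its calls, unless noted: active means inhibition above 50%, about 3 SD of the validation set; inactive means the rest.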

Key:
[1] = rapamycin-like changes in RPL19A-GFP expression – cell-based, S. cerevisiae, multiplex flow cytometry, primary screen (AID 1862; in the data active means percent of DMSO control GFP below about 86%;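 further: lower values mimic rapamycin by blocking the RPL19A rise seen in DMSO cells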); conditions: S. cerevisiae RPL19A-GFP strain, flow cytometry fluorescence, 3 h; at 10 µM; stronger effect = lower value
[2] = TOR pathway GLN3 branch reporter MEP2-GFP changes – S. cerevisiae, multiplex flow cytometry, primary screen (AID 1867;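 active means GFP response, as percent of the DMSO control, above the screen-wide mean plus 3 SD, about 139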;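 further: median GFP channel fluorescence of barcode-gated MEP2-GFP cells measured by flow cytometry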); conditions: S. cerevisiae MEP2-GFP strain, 3 h, at 10 µM, stronger effect = higher value, 100% means same as DMSO wells
[3] = TOR pathway RTG branch CIT2 reporter changes – S. cerevisiae, GFP fusion, multiplex flow cytometry, primary screen (AID 1870;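 active means percent response above a set limit, the screen-wide mean plus 3 SD, cut at about 130% in these data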;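 further: barcoded CIT2-GFP strain pooled with four other GFP strains with rapamycin as positive control; median GFP fluorescence per well over plate mean of DMSO wells so 100% = DMSO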); conditions: S. cerevisiae CIT2-GFP expression, 3 h, at 10 µM, stronger effect = higher value
[4] = TOR pathway LAP4-GFP level changes – S. cerevisiae, multiplex flow cytometry, primary screen (AID 1873;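 active means GFP signal, as percent of the solvent control, above the screen mean plus 3 SD, about 149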); conditions: S. cerevisiae LAP4-GFP expression, 3 h, at 10 µM, stronger effect = higher value
[5] = yeast AGP1-GFP level changes, GLN3 branch – cell-based, multiplex flow cytometry, S. cerevisiae, primary screen (AID 1887;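 active means GFP signal above the screen-wide mean plus 3 SD, that is over about 124.5% of the solvent control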;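 further: AGP1-GFP fusion strain of S. cerevisiae within a five-strain barcoded multiplex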); conditions: 3 h, at 10 µM, stronger effect = higher value
[6] = reduced mouse 2C T cell binding to pMHC/ICAM-1 vesicles – MLPCN validation set, flow cytometry, LFA-1/ICAM-1 modulator project, pilot screen (AID 2523;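 active means response below a set limit, under 55% cells CD8-positive and vesicle-bound, and CD8 cells' 90th-percentile brightness under 279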;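 on vesicle binding response: mean PE anti-B7-1 fluorescence of CD8+ cells relative to row control; 100% = QL9-loaded vesicles with DMSO vehicle in the same plate row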); conditions: 2C mouse CD8+ T cells, at 7 µM, stronger effect = lower value; double positive events: measured here: CD8+/vesicle+ event percentage
[7] = target: Integrin beta-1 (Homo sapiens) + Integrin alpha-4 (Homo sapiens) (UniProt P13612+P05556); assay: alpha4beta1 integrin LIBS antibody binding reduction – U937 cells, HUTS-21 mAb, flow cytometry, validation set, VLA-4 allosteric modulator project, pilot screen (AID 2674); conditions: HUTS-21 LIBS mAb binding, at 6.7 µM, stronger effect = higher value, binding induced by LDV ligand;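 further: antibody binding induced by the VLA-4 ligand LDV present at three times its Kd; 0% = LDV ligand with antibody and no compound and 100% = antibody without LDV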
[8] = calorie-restriction mimetic ROS inhibitors, yeast – validation compound set, pilot screen (AID 2706;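 active means superoxide response below 65% of plate, a cut near 3 SD across the whole screen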;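 further: yeast exposed to compound for one week at 30 degrees C before staining; 100% = mean of all compound wells on the same plate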); conditions: S. cerevisiae aging, superoxide DHE fluorescence; at 10 µM; stronger effect = lower value
[9] = target: Beta-adrenergic receptor kinase 1 (Homo sapiens) (UniProt P25098); assay: GRK2 binders displacing RNA aptamer, biochemical, validation, human GRK2, bead flow cytometry (AID 488806;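 active means aptamer binding inhibition above 30%, about 3 SD of noise from non-fluorescent compounds; inactive means inhibition at or below 30%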); conditions: bead-bound GRK2, FAM-aptamer displacement, at 10 µM, stronger effect = higher value
[10] = target: Beta-2 adrenergic receptor (Homo sapiens) (UniProt P07550); assay: agonist-induced loss of surface beta2AR – cell-based, FAP fluorogen, flow cytometry, validation set, pilot screen (AID 504459;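 active means percent response above 42, roughly 3 SD of non-fluorescent test compounds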;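 further: agonist-driven loss of surface beta2AR via internalization measured by FAP dye flow cytometry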); conditions: Am2.2-beta2AR cells, at 10 µM, stronger effect = higher value
[11] = target: AP-2 complex subunit beta (Homo sapiens) (UniProt P63010); assay: beta-arrestin/AP2 interaction blockers – biochemical, validation set, GST-AP2 beads, flow cytometry, pilot screen (AID 504541;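 active means inhibition above 54%, about 3 SD of non-fluorescent compounds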;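 further: AP2 carries R879A mutation and is captured from E. coli lysate; bead-bound FITC arrestin peptide fluorescence measuring arrestin peptide binding to AP2; 0% = DMSO wells and 100% = excess unlabeled arrestin peptide control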); conditions: FITC arrestin peptide, at 10 µM, stronger effect = higher value, AP2 beta2 appendage fragment, R879A mutant
[12] = cytosolic pH regulators acting via V-ATPase – S. cerevisiae, pHLuorin, HTS validation (AID 504600; in the data active means response above about 15%;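 further: plate controls were DMSO for no effect and reference compound for full effect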); conditions: V-ATPase proton transport, at 10 µM, stronger effect = higher value
[13] = system: anti-desmoglein-3 scFv antibody binding to human DSG3; assay: blockers of pathogenic pemphigus antibody–desmoglein-3 binding – biochemical, validation compound set, bead-based, flow cytometry, pilot screen (AID 588368;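 active means binding below the plate cutoff, the plate median minus 3 SD, with a reading above zero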;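 further: signal is the median channel fluorescence of bead-bound GFP antibody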); conditions: Protein G beads, DSG3-Fc, scFv-GFP binding, at 10 µM, stronger effect = lower value
[14] = Nile Red efflux blockade in pump-expressing yeast – validation compound set, multiplex, phenotypic, pilot screen (AID 588506;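 active means efflux inhibition above 0.42, the validation set average plus 4 SD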;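 further: Nile Red retained in cells so higher fluorescence means more efflux inhibition; 0 = negative control wells and 1 = enniatin B 25 µM full block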); conditions: S. cerevisiae pump-expressing triplex, Nile Red efflux flow cytometry; at 10 µM; stronger effect = higher value; the pumps come from Candida albicans
[15] = target: ATP-binding cassette sub-family B member 6 (Homo sapiens) (UniProt Q9NP58); assay: blockers of ABCB6-driven porphyrin uptake – K562-ABCB6 cells, flow cytometry, validation set, pilot screen (AID 588550;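 active means inhibition above the screen-wide mean plus 3 SD, about 51%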;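 further: 0% = DMSO wells and 100% = benzethonium chloride 70 µM positive control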); conditions: K562-ABCB6 porphyrin accumulation, 1 h, at 10 µM, stronger effect = higher value
[16] = AML differentiation inducers, ER-HoxA9 marrow cells – cell-based, GFP/MAC1 double positive, flow cytometry, validation set, primary screen (AID 588685;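 active means differentiation response of at least 50%, scaled between solvent and reference control, from cells with both markers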;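 further: compound exposure lasts four days before antibody staining and flow analysis; 0% = DMSO wells and 100% = 5 µM fulvestrant positive control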); conditions: stronger effect = higher value, normalized: vehicle 0, fulvestrant 100

Sequence of Beta-2 adrenergic receptor (Homo sapiens) (P07550 whole entry, looked up): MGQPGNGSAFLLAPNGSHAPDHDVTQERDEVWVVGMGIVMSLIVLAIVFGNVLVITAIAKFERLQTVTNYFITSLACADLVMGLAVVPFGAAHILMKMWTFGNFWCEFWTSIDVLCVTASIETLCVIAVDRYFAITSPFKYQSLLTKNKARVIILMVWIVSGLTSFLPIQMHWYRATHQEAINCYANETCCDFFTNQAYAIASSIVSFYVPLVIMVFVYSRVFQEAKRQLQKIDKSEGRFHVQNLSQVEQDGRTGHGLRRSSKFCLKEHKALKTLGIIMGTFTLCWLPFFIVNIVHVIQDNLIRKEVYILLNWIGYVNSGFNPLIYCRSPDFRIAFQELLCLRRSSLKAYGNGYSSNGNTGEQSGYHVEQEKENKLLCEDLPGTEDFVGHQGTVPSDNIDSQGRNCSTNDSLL
Sequence of Integrin beta-1 (Homo sapiens) + Integrin alpha-4 (Homo sapiens) (P05556 whole entry, looked up): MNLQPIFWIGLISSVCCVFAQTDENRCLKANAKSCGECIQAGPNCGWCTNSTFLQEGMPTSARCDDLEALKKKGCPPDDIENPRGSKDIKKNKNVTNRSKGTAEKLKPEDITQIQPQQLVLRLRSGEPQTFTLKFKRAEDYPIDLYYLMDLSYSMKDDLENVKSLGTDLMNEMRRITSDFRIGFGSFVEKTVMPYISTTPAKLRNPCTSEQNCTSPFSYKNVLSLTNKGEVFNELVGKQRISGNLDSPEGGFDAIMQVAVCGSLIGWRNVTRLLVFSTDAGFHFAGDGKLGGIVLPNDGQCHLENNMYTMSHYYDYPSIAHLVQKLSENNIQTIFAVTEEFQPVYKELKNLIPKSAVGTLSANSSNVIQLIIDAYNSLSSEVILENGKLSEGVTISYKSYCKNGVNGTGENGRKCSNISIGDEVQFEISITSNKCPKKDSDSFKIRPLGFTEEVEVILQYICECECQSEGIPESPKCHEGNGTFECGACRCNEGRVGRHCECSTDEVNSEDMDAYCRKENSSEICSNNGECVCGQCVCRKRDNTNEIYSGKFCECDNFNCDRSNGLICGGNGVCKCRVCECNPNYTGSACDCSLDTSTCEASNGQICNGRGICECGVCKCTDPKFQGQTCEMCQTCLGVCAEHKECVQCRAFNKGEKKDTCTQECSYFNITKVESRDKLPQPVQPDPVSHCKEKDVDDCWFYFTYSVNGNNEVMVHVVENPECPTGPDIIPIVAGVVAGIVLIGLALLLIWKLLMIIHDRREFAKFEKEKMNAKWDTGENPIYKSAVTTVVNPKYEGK
Sequence of Integrin beta-1 (Homo sapiens) + Integrin alpha-4 (Homo sapiens) (P13612 whole entry, looked up): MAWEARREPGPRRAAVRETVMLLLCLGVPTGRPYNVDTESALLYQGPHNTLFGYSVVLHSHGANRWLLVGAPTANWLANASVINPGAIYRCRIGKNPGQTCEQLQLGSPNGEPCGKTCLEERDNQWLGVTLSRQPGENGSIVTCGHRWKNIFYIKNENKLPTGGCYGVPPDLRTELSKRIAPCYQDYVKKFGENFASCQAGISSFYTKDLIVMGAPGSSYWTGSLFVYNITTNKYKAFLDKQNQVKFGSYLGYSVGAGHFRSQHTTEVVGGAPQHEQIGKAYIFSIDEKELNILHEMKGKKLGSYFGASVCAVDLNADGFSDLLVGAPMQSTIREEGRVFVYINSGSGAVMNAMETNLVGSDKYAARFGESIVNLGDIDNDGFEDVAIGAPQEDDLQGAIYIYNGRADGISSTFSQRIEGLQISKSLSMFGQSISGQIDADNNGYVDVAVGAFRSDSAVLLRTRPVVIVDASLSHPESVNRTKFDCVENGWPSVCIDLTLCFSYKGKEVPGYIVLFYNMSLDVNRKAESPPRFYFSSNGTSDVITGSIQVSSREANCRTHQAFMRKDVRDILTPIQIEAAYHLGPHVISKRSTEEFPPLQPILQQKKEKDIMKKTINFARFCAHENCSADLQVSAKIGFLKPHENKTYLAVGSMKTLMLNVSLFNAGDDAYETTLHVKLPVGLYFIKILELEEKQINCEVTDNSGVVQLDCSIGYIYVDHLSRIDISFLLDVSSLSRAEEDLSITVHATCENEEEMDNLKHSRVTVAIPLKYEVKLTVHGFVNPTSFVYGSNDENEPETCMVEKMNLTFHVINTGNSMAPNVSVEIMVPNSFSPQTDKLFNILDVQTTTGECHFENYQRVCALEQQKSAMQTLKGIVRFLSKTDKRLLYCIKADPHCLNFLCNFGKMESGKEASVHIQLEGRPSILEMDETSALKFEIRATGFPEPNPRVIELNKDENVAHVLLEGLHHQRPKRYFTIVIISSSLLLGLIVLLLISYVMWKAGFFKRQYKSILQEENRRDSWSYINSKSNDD
Sequence of ATP-binding cassette sub-family B member 6 (Homo sapiens) (Q9NP58 whole entry, looked up): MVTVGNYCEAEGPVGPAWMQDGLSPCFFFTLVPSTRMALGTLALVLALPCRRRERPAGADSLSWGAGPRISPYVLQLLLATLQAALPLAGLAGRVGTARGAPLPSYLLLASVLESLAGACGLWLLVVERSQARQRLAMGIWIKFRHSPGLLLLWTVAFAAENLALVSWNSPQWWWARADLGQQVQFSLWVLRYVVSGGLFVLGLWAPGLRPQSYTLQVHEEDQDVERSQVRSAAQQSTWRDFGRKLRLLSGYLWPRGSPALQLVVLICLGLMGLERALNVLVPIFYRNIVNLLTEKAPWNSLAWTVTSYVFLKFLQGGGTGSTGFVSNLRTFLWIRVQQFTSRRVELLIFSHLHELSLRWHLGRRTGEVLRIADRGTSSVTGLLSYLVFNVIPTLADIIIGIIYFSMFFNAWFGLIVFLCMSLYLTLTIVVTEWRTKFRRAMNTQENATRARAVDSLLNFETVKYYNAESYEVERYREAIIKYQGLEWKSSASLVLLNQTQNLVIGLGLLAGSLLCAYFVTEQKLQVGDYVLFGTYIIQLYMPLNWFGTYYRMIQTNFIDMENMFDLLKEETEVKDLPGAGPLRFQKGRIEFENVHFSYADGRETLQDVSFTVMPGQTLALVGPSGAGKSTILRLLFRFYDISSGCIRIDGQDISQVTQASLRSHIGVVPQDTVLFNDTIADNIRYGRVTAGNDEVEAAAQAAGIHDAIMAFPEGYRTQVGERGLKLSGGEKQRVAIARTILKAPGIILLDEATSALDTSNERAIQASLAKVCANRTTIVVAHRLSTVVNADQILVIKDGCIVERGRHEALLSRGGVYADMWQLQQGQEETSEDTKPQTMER
Sequence of Beta-adrenergic receptor kinase 1 (Homo sapiens) (P25098 whole entry, looked up): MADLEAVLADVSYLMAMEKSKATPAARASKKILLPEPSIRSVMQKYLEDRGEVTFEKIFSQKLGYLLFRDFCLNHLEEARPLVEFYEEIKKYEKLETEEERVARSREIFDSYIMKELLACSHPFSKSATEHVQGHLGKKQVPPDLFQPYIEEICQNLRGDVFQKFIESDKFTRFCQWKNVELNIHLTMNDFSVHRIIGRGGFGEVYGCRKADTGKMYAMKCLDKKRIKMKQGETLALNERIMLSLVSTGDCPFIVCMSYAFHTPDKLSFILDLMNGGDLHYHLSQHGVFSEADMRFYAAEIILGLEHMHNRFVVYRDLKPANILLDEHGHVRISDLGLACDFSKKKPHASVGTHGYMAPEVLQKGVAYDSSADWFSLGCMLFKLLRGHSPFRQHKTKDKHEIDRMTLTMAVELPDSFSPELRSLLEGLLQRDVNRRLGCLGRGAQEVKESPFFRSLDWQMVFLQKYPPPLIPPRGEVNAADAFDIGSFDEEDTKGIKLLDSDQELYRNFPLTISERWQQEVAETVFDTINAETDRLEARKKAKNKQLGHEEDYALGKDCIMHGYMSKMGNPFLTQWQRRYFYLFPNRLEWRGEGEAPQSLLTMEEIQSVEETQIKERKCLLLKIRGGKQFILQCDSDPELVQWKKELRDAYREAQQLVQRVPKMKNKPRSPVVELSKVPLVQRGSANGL
Sequence of AP-2 complex subunit beta (Homo sapiens) (P63010 whole entry, looked up, the tested form may be a part, one chain of several): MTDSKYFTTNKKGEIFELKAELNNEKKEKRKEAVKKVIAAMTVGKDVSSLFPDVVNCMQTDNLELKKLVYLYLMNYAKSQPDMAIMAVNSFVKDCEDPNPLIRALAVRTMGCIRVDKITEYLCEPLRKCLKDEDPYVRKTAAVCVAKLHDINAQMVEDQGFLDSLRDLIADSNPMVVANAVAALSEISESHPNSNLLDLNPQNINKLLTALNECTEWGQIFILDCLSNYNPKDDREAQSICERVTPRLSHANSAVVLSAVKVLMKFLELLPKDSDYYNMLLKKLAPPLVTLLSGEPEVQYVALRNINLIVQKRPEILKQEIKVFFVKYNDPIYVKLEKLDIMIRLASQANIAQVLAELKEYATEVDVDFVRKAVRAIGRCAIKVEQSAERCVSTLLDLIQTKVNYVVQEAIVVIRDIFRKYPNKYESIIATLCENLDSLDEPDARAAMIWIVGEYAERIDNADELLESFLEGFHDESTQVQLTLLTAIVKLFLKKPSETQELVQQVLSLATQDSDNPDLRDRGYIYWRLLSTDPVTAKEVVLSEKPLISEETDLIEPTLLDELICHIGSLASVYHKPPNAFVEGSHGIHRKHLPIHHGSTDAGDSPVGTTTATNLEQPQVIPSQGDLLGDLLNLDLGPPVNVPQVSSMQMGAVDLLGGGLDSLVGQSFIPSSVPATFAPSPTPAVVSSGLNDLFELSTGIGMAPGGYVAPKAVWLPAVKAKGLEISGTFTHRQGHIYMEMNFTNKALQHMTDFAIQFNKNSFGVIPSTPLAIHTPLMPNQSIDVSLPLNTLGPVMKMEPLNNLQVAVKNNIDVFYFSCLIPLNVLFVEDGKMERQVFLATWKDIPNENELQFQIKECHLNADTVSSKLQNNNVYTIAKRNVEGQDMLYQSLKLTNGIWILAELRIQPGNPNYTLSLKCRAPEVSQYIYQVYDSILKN

Row | Structure (SMILES) | percent of DMSO control GFP [1] | GFP response vs DMSO [2] | percent response of DMSO control [3] | GFP response vs DMSO [4] | GFP response, % of DMSO [5] | double positive events [6] [%] | vesicle binding response [6] | inhibition [7] | superoxide response (% of plate) [8] | aptamer binding inhibition [9] | response [10] | inhibition [11] | response [12] | binding (% of control) [13] | efflux inhibition (fraction of control) [14] | inhibition [15] | differentiation response [16]
1 | COc1ccc(C2OC(=O)Cc3cc(OC)c(OC)cc32)cc1 (stereo not drawn) | 90.6% (inactive) | 127% (inactive) | 91.3% (inactive) | 82.5% (inactive) | 88% (inactive) | 63.4 | 177% (inactive) | -6.15% (inactive) | 94.5% (inactive) | 2% (inactive) | -3.02% (inactive) | -4.51% (inactive) | -1.1% (inactive) | 103% (inactive) | -0.38 (inactive) | 7% (inactive) | 3.28% (inactive)
2 | CC1(C)O[C@@H]2C[C@H]3[C@@H]4C[C@H](F)C5=CC(=O)CC[C@]5(C)[C@H]4[C@@H](O)C[C@]3(C)[C@]2(C(=O)CO)O1 | 97.9% (inactive) | 95.6% (inactive) | 89.3% (inactive) | 91.5% (inactive) | 92.4% (inactive) | 63.8 | 128% (inactive) | -2.43% (inactive) | 88.9% (inactive) | 37% (active) | 19% (inactive) | -4.49% (inactive) | -2% (inactive) | 106% (inactive) | 0.25 (inactive) | 12% (inactive) | 34.9% (inactive)
3 | COc1ccc(OC(C)C(=O)Nc2ccc([N+](=O)[O-])cc2)cc1 (stereo not drawn) | 102% (inactive) | 107% (inactive) | 99.7% (inactive) | 114% (inactive) | 97.5% (inactive) | 65.7 | 249% (inactive) | 0.25% (inactive) | 103% (inactive) | -3% (inactive) | 1.65% (inactive) | -7.72% (inactive) | 3.86% (inactive) | 103% (inactive) | -0.21 (inactive) | 5% (inactive) | 13% (inactive)
4 | Cn1c(Oc2ccc3c(c2)OCO3)nc2c1c(=O)n(Cc1ccccc1)c(=O)n2C | 98.7% (inactive) | 102% (inactive) | 94.4% (inactive) | 104% (inactive) | 109% (inactive) | 60.5 | 189% (inactive) | -5.38% (inactive) | 116% (inactive) | 8% (inactive) | -26.9% (inactive) | 3.83% (inactive) | -0.9% (inactive) | 97.8% (inactive) | 0.04 (inactive) | 5% (inactive) | -4.99% (inactive)
5 | c1ccc(CNc2ncnc3nc[nH]c23)cc1 | 103% (inactive) | 104% (inactive) | 90.8% (inactive) | 90.1% (inactive) | 97.8% (inactive) | 63.6 | 581% (inactive) | 9.92% (inactive) | 93.5% (inactive) | 6% (inactive) | 1.86% (inactive) | -1.71% (inactive) | -1.37% (inactive) | 94.8% (inactive) | 0.11 (inactive) | 3% (inactive) | 7.09% (inactive)
6 | Cc1ccnc2c1NC(=O)c1cccnc1N2C1CC1 | 102% (inactive) | 98.3% (inactive) | 115% (inactive) | 98% (inactive) | 99.4% (inactive) | 66.5 | 295% (inactive) | 2.66% (inactive) | 108% (inactive) | 4% (inactive) | -1.22% (inactive) | -5.17% (inactive) | 0.42% (inactive) | 99.2% (inactive) | -0.17 (inactive) | 2% (inactive) | 2.2% (inactive)
7 | CC(C)CC1c2[nH]c3ccccc3c2CCN1C(=O)CCC(=O)N(C)C (stereo not drawn) | 90.9% (inactive) | 117% (inactive) | 107% (inactive) | 79.2% (inactive) | 93.1% (inactive) | 80.7 | 264% (inactive) | 3.55% (inactive) | 104% (inactive) | 4% (inactive) | 6.34% (inactive) | -2.59% (inactive) | -2.43% (inactive) | 104% (inactive) | -0.31 (inactive) | 12% (inactive) | -6.55% (inactive)
8 | N/C(=N\OC(=O)c1cccc(Br)c1)c1ccncc1 | 103% (inactive) | 105% (inactive) | 106% (inactive) | 111% (inactive) | 94.2% (inactive) | 62.9 | 166% (inactive) | 9.63% (inactive) | 106% (inactive) | -2% (inactive) | -7.41% (inactive) | 43.1% (inactive) | 4.2% (inactive) | 100% (inactive) | -0.115 (inactive) | 8% (inactive) | -4.57% (inactive)
9 | Cc1ccc(S(=O)(=O)NC(C(=O)Oc2cc3oc(=O)cc(C)c3cc2Cl)C(C)C)cc1 (stereo not drawn) | 102% (inactive) | 102% (inactive) | 97.7% (inactive) | 103% (inactive) | 111% (inactive) | 62.7 | 264% (inactive) | 3.99% (inactive) | 98.7% (inactive) | 3% (inactive) | -20.1% (inactive) | -3.53% (inactive) | 1.33% (inactive) | 98.7% (inactive) | 0.21 (inactive) | 7% (inactive) | -0.06% (inactive)
